Assay outcomes as filed in PubChem BioAssay.
In the library only some 19% were active in any assay of this set; here they are far more common.
DT40 TDP1 CPT: DT40-hTDP1 cell growth loss with CPT; Potency, µM (top dose mostly 46.2 µM), inactives show at the highest dose activity change, negative = growth inhibition, usual class: inhibitors; 420,000 compounds, 12% hits; AID 686979; chicken DT40 Tdp1-/-;hTDP1 cells + 20 nM CPT, ATP luminescence, 48 h; note: potency is the fitted concentration of half-maximal effect; nearly all actives have a fitted effect of over 55% in size
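Cell growth measured by CellTiter-Glo luminescence after a minimum 48 h, 37 C compound exposure with 20 nM CPT in Tdp1-knockout DT40 cells stably expressing hTDP1, seeded 400/well; qHTS titration format.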
HT1080 IDH1KD tx: HT-1080 IDH1 knockdown cell toxicity (counter line) | AID 686971 | Potency, µM (highest dose often 46.1 µM), for the others: top-dose activity, negative = toxicity, usual class: cytotoxic | 360,000 compounds, 2% hits | HT-1080 IDH1 knockdown viability, ATP luminescence, 48 h;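 note: potency is the fitted concentration of half-maximal effect; 0% = DMSO wells and -100% = cell-free medium wells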
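Knockdown cells (IDH1KD HT-1080) received compounds 2 h after plating at 750 cells/well and were kept 48 h at 37 °C in 5% FBS RPMI. A CellTiter-Glo luminescence read gave % activity for curve fitting.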
DT40 TDP1 no CPT: qHTS for Inhibitors of human tyrosyl-DNA phosphodiesterase 1 (TDP1): qHTS in cells in absence of CPT; DT40 Tdp1-/- hTDP1 cells, no CPT, ATP luminescence, 48 h; Potency, µM (series often up to 46.2 µM), for the others: top-dose activity change, negative = growth inhibition, usual class: inhibitors; 420,000 compounds, 15% hits; note: potency is the fitted concentration of half-maximal effect; nearly all actives have a fitted effect of over 55% in size
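Stably hTDP1-transfected Tdp1-null chicken DT40 cells were treated with library compounds minus camptothecin and grown for at least 48 hr at 37 °C, after which cellular ATP was quantified by luminescence.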
HT1080NT lethal: kills 2HG-producing HT-1080-NT fibrosarcoma cells; HT-1080-NT fibrosarcoma viability, CellTiter-Glo ATP luminescence, 48 h; Potency, µM (top dose mostly 46.1 µM), for the others: at the top dose activity, negative = less viability, hits mostly cytotoxic; 360,000 compounds, 1.6% hits; AID 686970;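 note: NT is the 2HG producing partner of a matched IDH1 knockdown line; potency is the fitted concentration of half-maximal effect; 0% = DMSO-treated cells and -100% = media-only wells without cells; nearly all actives have a fitted effect of over 55% in size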
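Luminescent CellTiter-Glo readout after 48 hours of compound exposure at 37 degrees C defined viability of HT-1080-NT cells. Activity was normalized to DMSO wells and cell-free media wells; concentration-response curves were fitted and assigned curve classes.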
IL1B secr inh: inhibitors of inflammasome signaling (IL-1 beta secretion) | THP-1 LPS/ATP IL-1B secretion, AlphaLISA, 16 h; stronger effect = lower value | AID 743279 | 360,000 compounds, 4.7% hits | activity change, % at 57.5 µM; in the data active = activity change below about -50%; inconclusive = mostly about -30% to -49%
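Secreted IL-1B measured by AlphaLISA bead assay after 16 h compound exposure of THP-1 cells; compounds (final up to 57.5 uM) added 1 h before LPS (250 ng/mL) and ATP (1.25 mM) stimulation; lower signal means less secretion.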
Numbers without * were called inactive. Unless noted, calls come from the whole dose curve; as a rule, active = well fitted curve in the direction sought with a large enough effect; inconclusive = small, poorly fitted or top-dose-only effect, or another doubt; inactive = no such curve, though single readings can be large; an effect the other way counts as inactive or inconclusive. Unless noted, % is set by controls: 0 for no effect and ±100 for the full control effect.

Screening CCSc1nnc(NC(=O)CCC2CCCCC2)s1 returned DT40 TDP1 CPT -5.8%, HT1080 IDH1KD tx -3.9%, DT40 TDP1 no CPT -3.9%, HT1080NT lethal -4.4% and IL1B secr inh -1.1.
CC(C)C[C@H]1CN=C(Nc2ccccc2)N1CC1CCCCCC1 was read as DT40 TDP1 CPT inconclusive, HT1080 IDH1KD tx -25.1%, DT40 TDP1 no CPT 20.6µM*, HT1080NT lethal -18.2% and IL1B secr inh -5.5.
For NNc1nc2cccnc2n(CCNc2ncc(C(F)(F)F)cc2Cl)c1=O the results were DT40 TDP1 CPT 16.4µM*, HT1080 IDH1KD tx inconclusive, DT40 TDP1 no CPT inconclusive, HT1080NT lethal -22.1% and IL1B secr inh 0.0.
For Cc1ccc(N/C=C2/Sc3ccccc3NC2=O)cc1 the results were DT40 TDP1 CPT -14.3%, HT1080 IDH1KD tx 5.5%, DT40 TDP1 no CPT 1.7%, HT1080NT lethal 17.1% and IL1B secr inh 13.3.
`C#CCOCCOCCOCCNc1nc(N2CCN(C(=O)CCCCCCCCCCNC(=O)[C@H](CCCCN)n3cc(C)nn3)CC2)nc(N2CCN(C(=O)CCCCCCCCCCNC(=O)[C@H](CCCCN)n3cc(CCCC(=O)O)nn3)CC2)n1` gave DT40 TDP1 CPT -3.9%, HT1080 IDH1KD tx 3.2%, DT40 TDP1 no CPT -6.6%, HT1080NT lethal 0.7% and IL1B secr inh 0.0.
For Cc1cc(/C=C2\SC(=S)N(C)C2=O)c(C)n1-c1cccc(O)c1 the results were DT40 TDP1 CPT 23.1µM*, HT1080 IDH1KD tx -8.1%, DT40 TDP1 no CPT inconclusive, HT1080NT lethal -11.3% and IL1B secr inh 0.0.
`Cc1ccc(Cn2cc(S(=O)(=O)c3ccc(Cl)cc3)c(=O)c3cc(F)ccc32)cc1` gave DT40 TDP1 CPT -27.8%, HT1080 IDH1KD tx -25.2%, DT40 TDP1 no CPT 7.31µM*, HT1080NT lethal 0.7% and IL1B secr inh -10.2.
COc1ccc(-c2cc(=O)oc3c(C)c(OC(=O)c4cccs4)ccc23)cc1 was read as DT40 TDP1 CPT 3.66µM*, HT1080 IDH1KD tx -0.8%, DT40 TDP1 no CPT inconclusive, HT1080NT lethal -7.1% and IL1B secr inh -5.8.
CC1(C(=O)NCc2cccc3ccccc23)CCN1Cc1cc2ccccc2o1 (centres undefined) was read as DT40 TDP1 CPT inconclusive, HT1080 IDH1KD tx inconclusive, DT40 TDP1 no CPT inconclusive, HT1080NT lethal inconclusive and IL1B secr inh -16.2.
Screening Cc1cc(=O)[nH]c2nnc(SCc3ccc(Cl)c(Cl)c3)n12 returned DT40 TDP1 CPT -13.3% and DT40 TDP1 no CPT -3.1%.
`CC1(c2cccc(Br)c2)NC(=O)N(CC(=O)Nc2ccc(N3CCCCC3)cc2)C1=O` (centres undefined) gave DT40 TDP1 CPT inconclusive, HT1080 IDH1KD tx inconclusive, DT40 TDP1 no CPT 13µM*, HT1080NT lethal -25.9% and IL1B secr inh -8.8.
For CN(CC(O)COc1ccccc1F)C1CCCCC1 (centres undefined) the results were DT40 TDP1 CPT -0.3%, HT1080 IDH1KD tx 2.3%, DT40 TDP1 no CPT -3.5%, HT1080NT lethal 4.3% and IL1B secr inh 12.1.
Cc1cccc(NC(=O)CSc2nc3ccccc3nc2N2CCC(C)CC2)c1 was read as DT40 TDP1 CPT 20.6µM* and DT40 TDP1 no CPT 20.6µM*.
`O=C1c2ccccc2C(=O)c2c1oc(C(F)(F)F)c2C(=O)c1ccccc1` gave DT40 TDP1 CPT 11.6µM*, HT1080 IDH1KD tx 23.1µM*, DT40 TDP1 no CPT 16.4µM*, HT1080NT lethal inconclusive and IL1B secr inh -84.4*.
O=C(/C=C/c1ccccc1)CCN1CCCCC1 was read as DT40 TDP1 CPT 1.16µM*, HT1080 IDH1KD tx inconclusive, DT40 TDP1 no CPT 0.92µM*, HT1080NT lethal inconclusive and IL1B secr inh -90.5*.
`O=C(c1ccccc1-n1cccn1)N1CCOc2c(cc(-c3ncc(C(F)(F)F)cc3Cl)cc2OCC2CCCO2)C1` (centres undefined) gave DT40 TDP1 CPT inconclusive and DT40 TDP1 no CPT -18.0%.
